VACV Venus inh = vaccinia inhibition (Venus reporter); Vaccinia virus Venus reporter expression, fluorescence; Potency, µM (top dose mostly 36.5 µM), actives largely listed as inhibitors; 330,000 tested, 0.46% active; calls by dose curve; tested in A549 cells; also: nearly all actives have a fitted effect of over 30% in size
Shiga toxin inh = Shiga toxin inhibition; 290,000 tested, 9.2% active; inhibition, % at 38.7 µM; Vero cells, Shiga toxin protein synthesis inhibition reporter; in the data active = inhibition mostly above about 28%, no sharp cut-off; inactive = mostly below about 43%
CHX counter = counter-screen for Shiga toxin inhibitors: cycloheximide protein synthesis inhibition; cell reporter, cycloheximide protein synthesis inhibition counterscreen; max response, %; 300,000 tested, 12% active; AID 2314; in the data active = max response mostly above about 13%, no sharp cut-off; inactive = mostly below about 14%; also: read at 38.3 µM for the half of the compounds with a filed dose
LASV entry inh = blocks Lassa virus binding to or entry into cells. 300,000 tested, 1.2% active. Lassa virus pseudotype entry inhibition, cell reporter. Potency, µM (titrated, usually from 37.9 µM), usual class: inhibitors; calls by dose curve; tested in HEK293 cells; also: nearly all actives have a fitted effect of over 50% in size
Marburg entry inh = blocks Marburg virus binding to or entry into cells; Marburg virus pseudotyped entry inhibition, cell reporter; Potency, µM (highest dose often 37.8 µM), usual class: inhibitors; 300,000 tested, 1.8% active; AID 540276; calls by dose curve; tested in HEK293 cells
VACV mCherry inh = vaccinia inhibition (mCherry reporter); Vaccinia virus mCherry reporter infection, fluorescence; Potency, µM (highest dose often 36.5 µM), hits mostly inhibitors; 310,000 tested, 0.63% active; AID 720579; calls by dose curve; tested in A549 cells; also: nearly all actives have a fitted effect of over 35% in size
Of the large screens only hits and unclear results are named; the others gave an inactive call. This is one part of a sample in which hits are shown more often than they occur.

CCc1ccc(C2NC(=O)c3ccccc3O2)cc1 (stereo not drawn)	Marburg entry inh inconclusive
COc1ccc(-n2c(O)c(Cc3ccccc3)c(=O)n3nc(-c4ccccc4)c(=O)cc23)cc1	CHX counter 11, LASV entry inh inconclusive
CCCCOC(=O)Oc1ccc2c(=O)c(Oc3cccc(C)c3)coc2c1	CHX counter 35.3, Marburg entry inh inconclusive
CCCOc1cccc(C2/C(=C(/O)c3ccccc3)C(=O)C(=O)N2CCN(C)C)c1 (stereo not drawn)	LASV entry inh inconclusive, Marburg entry inh inconclusive
CNc1ccc(Br)cc(C(=O)/C=C/c2ccc(OC)cc2OC)c1=O	Shiga toxin inh 80, CHX counter 65
CC(=O)Nc1ccc(S(=O)(=O)N2CCN=C2SCc2ccc(C)cc2)cc1	Shiga toxin inh 88.2, CHX counter 49.5 (no result: VACV Venus inh, LASV entry inh, Marburg entry inh, VACV mCherry inh)
O=C(CSCc1ccccc1Cl)NCc1ccc(Cl)c(Cl)c1	none (no result: Shiga toxin inh, CHX counter, Marburg entry inh)
C1CCC(C2C3=C(NC4NCNN42)C2=C(CCCC2)CCC3)CC1 (stereo not drawn)	none (no result: VACV Venus inh, Shiga toxin inh, CHX counter, LASV entry inh, VACV mCherry inh)
CCOC(=O)c1ccc(NC(=S)N(CCN2CCCCCC2)Cc2cccs2)cc1	LASV entry inh inconclusive, Marburg entry inh 8.91µM
O=c1cc(N2CCN(c3ccc(F)cc3)CC2)[nH]c(=O)n1-c1cccc(Br)c1	LASV entry inh inconclusive (no result: Shiga toxin inh, CHX counter, Marburg entry inh)
COc1ccc(-c2cn3c(n2)sc2cc(C(=O)NCc4ccccc4)ccc23)cc1	VACV mCherry inh inconclusive (no result: Shiga toxin inh, CHX counter, Marburg entry inh)
O=C(c1ccc([N+](=O)[O-])o1)N1CCOCC1	none
COc1ccc2c(c1)CCc1cnc(N)nc1-2	CHX counter 11.8, Marburg entry inh inconclusive
Nc1ncnc2c1ncn2C1C=C(CO)C(O)C1O (stereo not drawn)	VACV Venus inh inconclusive, LASV entry inh 0.25µM, Marburg entry inh inconclusive, VACV mCherry inh 1.1µM (no result: Shiga toxin inh, CHX counter)
CC1OC(OC2CCC3(C)C(CCC4C3CC(O)C3(C)C(C5=CC(=O)OC5)CCC43O)C2)CC(O)C1OC1CC(O)C(OC2CC(O)C(OC3OC(CO)C(O)C(O)C3O)C(C)O2)C(C)O1 (stereo not drawn)	none (no result: VACV Venus inh, LASV entry inh, Marburg entry inh, VACV mCherry inh)
C=CCc1c(C)nc(-c2ccccc2)nc1Nc1ccc(O)cc1	VACV Venus inh inconclusive, Marburg entry inh inconclusive, VACV mCherry inh inconclusive
Cc1ccc(OCCn2nnc3ccccc32)cc1C	Shiga toxin inh 47.6, CHX counter 45.1, LASV entry inh inconclusive, Marburg entry inh inconclusive
C[C@@H](C(=O)N[C@@H](Cc1ccccc1)C(=O)O)n1nnc2ccccc2c1=O	none (no result: VACV Venus inh, LASV entry inh, Marburg entry inh, VACV mCherry inh)
O=C(Nc1ccccc1N1CCOCC1)c1cccc(F)c1	none (no result: LASV entry inh)
Nc1cc(N)nc(SCCN2CCCCC2)n1	none
CC(/C=N/NC(=O)NC1CCCCC1)=C\c1ccccc1	Shiga toxin inh 46, CHX counter 28, Marburg entry inh inconclusive (no result: LASV entry inh)
CCOC(=O)N1CCN(S(=O)(=O)c2ccc(C(=O)N(CCN(C)C)c3nc4ccc(CC)cc4s3)cc2)CC1	CHX counter 23, Marburg entry inh inconclusive
COc1ccccc1C(=O)Nc1ccc(C(=O)c2ccccc2)cc1	Shiga toxin inh 61.9, CHX counter 27.3, Marburg entry inh inconclusive
CC(C)c1ccc2c(c1)C(c1ccc(N3CCOCC3)cc1)=NNC(c1cccs1)=N2	CHX counter 45 (no result: VACV Venus inh, VACV mCherry inh)
S=C1NNC2(NN1)C1CC3CC(C1)CC2C3	Shiga toxin inh 45, CHX counter 32
N#Cc1ccsc1NC(=O)CN1CCN(c2ccccc2O)CC1	LASV entry inh inconclusive, Marburg entry inh inconclusive
CC#CC[N+](C)(C)CCCCCCCCCC	LASV entry inh inconclusive, Marburg entry inh inconclusive
CSC1=NNC(c2ccc(C(C)(C)C)cc2)=NN1	Shiga toxin inh 96, CHX counter 33 (no result: VACV Venus inh, LASV entry inh, Marburg entry inh, VACV mCherry inh)
Fc1cccc(Cl)c1CN1CCN(c2nc3ccccc3s2)CC1	Shiga toxin inh 159, CHX counter 53, LASV entry inh inconclusive, Marburg entry inh inconclusive
O=C(NNC(=O)c1ccccc1F)c1cccc(Cl)c1	Shiga toxin inh 80, CHX counter 22, Marburg entry inh inconclusive (no result: VACV Venus inh, VACV mCherry inh)
NC(=O)C1=C[C@@H](c2ccc(Br)cc2)C[C@@H](OCc2ccc(CO)cc2)O1	VACV mCherry inh inconclusive (no result: LASV entry inh, Marburg entry inh)
c1coc(-c2nnc(-c3cccs3)o2)c1	Shiga toxin inh 81.3, CHX counter 49.3, LASV entry inh inconclusive (no result: VACV Venus inh, VACV mCherry inh)
Cn1c2ccccc2c(=O)c2ccc(C#Cc3ccccn3)cc21	none (no result: LASV entry inh, Marburg entry inh)
CC(OC(=O)c1ccncc1)C(=O)Nc1ccc([N+](=O)[O-])cc1Cl (stereo not drawn)	none (no result: VACV Venus inh, LASV entry inh, Marburg entry inh, VACV mCherry inh)
Cc1cc(C)cc(NC(=O)Cc2noc3ccccc23)c1	LASV entry inh inconclusive (no result: Shiga toxin inh, CHX counter, Marburg entry inh)
COCC(=O)Nc1nc(-c2ccc(C)cc2)c(C)s1	Shiga toxin inh 34.5, CHX counter 13.5
CCOC(=O)c1sc2ccccc2c1S(=O)(=O)Nc1cccc(C(F)(F)F)c1	none (no result: Shiga toxin inh, CHX counter, Marburg entry inh)
O=Cc1c(-c2ccccc2)cc2oc3ccccc3cc1-2	Shiga toxin inh 72, CHX counter 40 (no result: VACV Venus inh, LASV entry inh, Marburg entry inh, VACV mCherry inh)
Cc1ccc(Cn2c(C)c(CNCc3ccccc3F)c(C(=O)O)c2C)cc1	none (no result: Shiga toxin inh, CHX counter)
CC(=O)NCCc1nc2cc(NC(=O)c3ccc(F)cc3)ccc2n1C	Shiga toxin inh 44.3, CHX counter 53.7, Marburg entry inh inconclusive
OCc1ccc(-c2nn(Cc3ccccc3)c3ccccc23)o1	LASV entry inh 2.9µM, Marburg entry inh 2.6µM (no result: Shiga toxin inh, CHX counter)
CCc1cc[n+](CC(=O)c2ccc(F)cc2)cc1C(=O)O	none (no result: Shiga toxin inh, CHX counter, LASV entry inh, Marburg entry inh)
N#C/C(=N/Nc1ccccc1F)C(=N)N1CCOCC1	CHX counter 34
COC(=O)N/N=C/c1cccc(OCCSc2ccc(Cl)cc2)c1	VACV Venus inh inconclusive, Shiga toxin inh 60, CHX counter 34, LASV entry inh inconclusive, Marburg entry inh inconclusive
O=C(/C=C/c1ccccc1)Nc1cccnc1Cl	Shiga toxin inh 105, CHX counter 42, LASV entry inh inconclusive
Cc1ccc(-c2nnc(N3CCC(C)CC3)c3ccccc23)cc1C	VACV Venus inh 13µM, VACV mCherry inh 28µM
O=C(Nc1ccc(N2CCCC2)c(Cl)c1)c1cccnc1	Shiga toxin inh 54, CHX counter 39 (no result: VACV mCherry inh)
CCCCOC(=O)Oc1ccc2c(=O)c(Oc3cc(C)cc(C)c3)coc2c1	Marburg entry inh inconclusive
O=c1c(-c2cnn(-c3ccccc3)c2)coc2cc(O)ccc12	Shiga toxin inh 108.2, CHX counter 46.7, LASV entry inh inconclusive, Marburg entry inh inconclusive
Cc1c(C(=O)NCc2ccccc2Cl)sc2ncnc(NCC3CCCO3)c12 (stereo not drawn)	none (no result: Shiga toxin inh, CHX counter, LASV entry inh, Marburg entry inh)
O=C(C1CC(=O)N(c2ccccc2)C1)N1CCCCCC1 (stereo not drawn)	none (no result: VACV Venus inh, LASV entry inh, Marburg entry inh, VACV mCherry inh)
S=C(c1ccc(-c2ccc(Br)cc2)o1)N1CCOCC1	Shiga toxin inh 92, CHX counter 51, Marburg entry inh inconclusive, VACV mCherry inh inconclusive
COc1cc(/C=N\Nc2nc3ccccc3o2)cc(OC)c1OC	VACV Venus inh inconclusive, Shiga toxin inh 110, CHX counter 40, LASV entry inh inconclusive, VACV mCherry inh inconclusive
Cc1cc(Nc2ccc(C)c(Cl)c2)nc(N2CCOCC2)n1	CHX counter 7.5, LASV entry inh inconclusive, Marburg entry inh inconclusive
Cn1c(=O)n(CCCOc2ccc(Br)cc2)c2ccccc21	none (no result: VACV mCherry inh)

Screens: PubChem, National Center for Advancing Translational Sciences (NCATS)
